# Article PMC12820563, “FoxP3 forms a head-to-head dimer in vivo and stabilizes its multimerization on adjacent microsatellites”
# The full ranking holds about 16,000 sequences; the median of “rpm ratio (pull-down/input)” is about 0.94, and the highest 2% start at about 1.7. The entries come from a sample that favours the highest values as a whole.
# Biological target: T1, MBP-FoxP1dN (Mus musculus, UniProt P58462 326-579)
# T1 sequence: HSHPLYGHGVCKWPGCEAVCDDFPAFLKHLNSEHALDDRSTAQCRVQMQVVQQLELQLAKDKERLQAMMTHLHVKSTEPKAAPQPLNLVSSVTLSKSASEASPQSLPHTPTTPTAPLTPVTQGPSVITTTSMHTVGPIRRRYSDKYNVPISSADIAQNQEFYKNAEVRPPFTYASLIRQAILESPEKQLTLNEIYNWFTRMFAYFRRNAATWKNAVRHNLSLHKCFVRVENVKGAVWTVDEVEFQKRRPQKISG
# Assay: PD-seq (MBP pull-down with sequencing); 20 mM Tris-HCl pH 7.5, 100 mM NaCl, 1.5 mM MgCl2, 0.4 uM protein, 0.1 uM dsDNA library, 30 min, room temperature, amylose pull-down; high values mean tight binding
# Conditions: protein: recombinant; tags: His6-MBP; chain copies: 2; dsDNA, one strand shown
# Procedure, shortened: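 The N-terminus-lacking fragment of mouse FoxP3 or FoxP1 carried a His6-MBP tag and was expressed in E. coli. At 0.4 µM it was incubated with 0.1 µM Klenow-filled degenerate double-stranded DNA library for 30 min at room temperature in Tris pH 7.5 buffer with NaCl and MgCl2, and complexes were caught on amylose resin, washed three times, released with proteinase K, PCR-barcoded and Illumina-sequenced. Binding is reads-per-million enrichment of pull-down over input with replicates pooled.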
row,Sequence,binding signal
1,GATGATTGTTCTCCCAGCTGATGAATTCACCATATCGAGTAAACAAATTTTCCTAATCTTTCTGTTCAAGCGCCATCTAC,0.984 RPM ratio (pull-down/input)
2,GATGATTGTTCTCCCAGCTGATGAATTAGTAGTATCGAGTAAACAAATTTTCCTAATCTTTCTGTTCAAGCGCCATCTAC,1.2 RPM ratio (pull-down/input)
3,GATGATTGTTCTCCCAGCTGATGAATTGTTGACATCGAGTAAACAAATTTTCCTAATCTTTCTGTTCAAGCGCCATCTAC,2.54 RPM ratio (pull-down/input)
4,GATGATTGTTCTCCCAGCTGATGAATTACCGCGATCGAGTAAACAAATTTTCCTAATCTTTCTGTTCAAGCGCCATCTAC,0.929 RPM ratio (pull-down/input)
5,GATGATTGTTCTCCCAGCTGATGAATTTGTAAAATCGAGTAAACAAATTTTCCTAATCTTTCTGTTCAAGCGCCATCTAC,1.24 RPM ratio (pull-down/input)
6,GATGATTGTTCTCCCAGCTGATGAATTCTAAACATCGAGTAAACAAATTTTCCTAATCTTTCTGTTCAAGCGCCATCTAC,2.07 RPM ratio (pull-down/input)
7,GATGATTGTTCTCCCAGCTGATGAATTATAAATATCGAGTAAACAAATTTTCCTAATCTTTCTGTTCAAGCGCCATCTAC,2.01 RPM ratio (pull-down/input)
8,GATGATTGTTCTCCCAGCTGATGAATTGTCAATATCGAGTAAACAAATTTTCCTAATCTTTCTGTTCAAGCGCCATCTAC,2.23 RPM ratio (pull-down/input)
9,GATGATTGTTCTCCCAGCTGATGAATTTCGTGTTTCGAGTAAACAAATTTTCCTAATCTTTCTGTTCAAGCGCCATCTAC,1.02 RPM ratio (pull-down/input)
10,GATGATTGTTCTCCCAGCTGATGAATTAATCAACTCGAGTAAACAAATTTTCCTAATCTTTCTGTTCAAGCGCCATCTAC,1.1 RPM ratio (pull-down/input)
11,GATGATTGTTCTCCCAGCTGATGAATTTCGCAAGTCGAGTAAACAAATTTTCCTAATCTTTCTGTTCAAGCGCCATCTAC,0.831 RPM ratio (pull-down/input)
12,GATGATTGTTCTCCCAGCTGATGAATTTGACGTATCGAGTAAACAAATTTTCCTAATCTTTCTGTTCAAGCGCCATCTAC,0.962 RPM ratio (pull-down/input)
13,GATGATTGTTCTCCCAGCTGATGAATTTTTGGTTTCGAGTAAACAAATTTTCCTAATCTTTCTGTTCAAGCGCCATCTAC,0.984 RPM ratio (pull-down/input)
14,GATGATTGTTCTCCCAGCTGATGAATTAACGAGCTCGAGTAAACAAATTTTCCTAATCTTTCTGTTCAAGCGCCATCTAC,0.81 RPM ratio (pull-down/input)
15,GATGATTGTTCTCCCAGCTGATGAATTTGTTTACTCGAGTAAACAAATTTTCCTAATCTTTCTGTTCAAGCGCCATCTAC,2.62 RPM ratio (pull-down/input)
16,GATGATTGTTCTCCCAGCTGATGAATTGCGCTAGTCGAGTAAACAAATTTTCCTAATCTTTCTGTTCAAGCGCCATCTAC,1.06 RPM ratio (pull-down/input)

row,Sequence,binding signal
1,GATGATTGTTCTCCCAGCTGATGAATTTCGCCAGTCGAGTAAACAAATTTTCCTAATCTTTCTGTTCAAGCGCCATCTAC,0.805 RPM ratio (pull-down/input)
2,GATGATTGTTCTCCCAGCTGATGAATTTATGATTTCGAGTAAACAAATTTTCCTAATCTTTCTGTTCAAGCGCCATCTAC,1.37 RPM ratio (pull-down/input)
3,GATGATTGTTCTCCCAGCTGATGAATTGTCACATTCGAGTAAACAAATTTTCCTAATCTTTCTGTTCAAGCGCCATCTAC,1.2 RPM ratio (pull-down/input)
4,GATGATTGTTCTCCCAGCTGATGAATTTATTGGCTCGAGTAAACAAATTTTCCTAATCTTTCTGTTCAAGCGCCATCTAC,1.09 RPM ratio (pull-down/input)
5,GATGATTGTTCTCCCAGCTGATGAATTTGTTTTCTCGAGTAAACAAATTTTCCTAATCTTTCTGTTCAAGCGCCATCTAC,2.32 RPM ratio (pull-down/input)
6,GATGATTGTTCTCCCAGCTGATGAATTCGTCGTGTCGAGTAAACAAATTTTCCTAATCTTTCTGTTCAAGCGCCATCTAC,0.922 RPM ratio (pull-down/input)
7,GATGATTGTTCTCCCAGCTGATGAATTAACAGACTCGAGTAAACAAATTTTCCTAATCTTTCTGTTCAAGCGCCATCTAC,0.866 RPM ratio (pull-down/input)
8,GATGATTGTTCTCCCAGCTGATGAATTGTGTGTATCGAGTAAACAAATTTTCCTAATCTTTCTGTTCAAGCGCCATCTAC,1.92 RPM ratio (pull-down/input)
9,GATGATTGTTCTCCCAGCTGATGAATTTTTATTATCGAGTAAACAAATTTTCCTAATCTTTCTGTTCAAGCGCCATCTAC,2.02 RPM ratio (pull-down/input)
10,GATGATTGTTCTCCCAGCTGATGAATTCCTGATTTCGAGTAAACAAATTTTCCTAATCTTTCTGTTCAAGCGCCATCTAC,1.02 RPM ratio (pull-down/input)
11,GATGATTGTTCTCCCAGCTGATGAATTACTAATTTCGAGTAAACAAATTTTCCTAATCTTTCTGTTCAAGCGCCATCTAC,1.25 RPM ratio (pull-down/input)
12,GATGATTGTTCTCCCAGCTGATGAATTTGAAATCTCGAGTAAACAAATTTTCCTAATCTTTCTGTTCAAGCGCCATCTAC,0.737 RPM ratio (pull-down/input)
13,GATGATTGTTCTCCCAGCTGATGAATTTCACTGGTCGAGTAAACAAATTTTCCTAATCTTTCTGTTCAAGCGCCATCTAC,0.806 RPM ratio (pull-down/input)
14,GATGATTGTTCTCCCAGCTGATGAATTTGTAGTATCGAGTAAACAAATTTTCCTAATCTTTCTGTTCAAGCGCCATCTAC,1.47 RPM ratio (pull-down/input)
15,GATGATTGTTCTCCCAGCTGATGAATTAATATTGTCGAGTAAACAAATTTTCCTAATCTTTCTGTTCAAGCGCCATCTAC,2.15 RPM ratio (pull-down/input)
16,GATGATTGTTCTCCCAGCTGATGAATTCTTTAAGTCGAGTAAACAAATTTTCCTAATCTTTCTGTTCAAGCGCCATCTAC,0.837 RPM ratio (pull-down/input)
